Bioassay records deposited in PubChem BioAssay by National Center for Advancing Translational Sciences (NCATS).
D1 ag = human D1 receptor agonism | 1% of 360,000 active | AID 504660 | HEK293 T-REx D1 cells, calcium flux, agonist mode | activation, % at 2 µM; in the data active = activation above about 30%; note: 0% is about no effect
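Inducible HEK293 T-REx D1 cells, force-coupled to calcium signalling, were plated at 4000 cells/well with tetracycline and held overnight at 30 C. After no-wash calcium dye loading, compound-evoked calcium rise over 180 s flagged agonists.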
D1 antagonist = blocks dopamine activation of the human D1 receptor. P21728. HEK293 TREx D1 cells, calcium flux, dopamine EC80; active compounds read low. activity change, negative = inhibition, % at 10 µM. 3.2% of 360,000 active. AID 504652; in the data active = activity change below about -30%; note: % is set by controls: 0 for no effect and ±100 for the full control effect
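Compound effects on dopamine-evoked calcium signalling were measured in tetracycline-induced HEK293 Trex D1 cells. Dopamine at EC80 followed a 180 s compound pre-read, and fluorescence was tracked kinetically for 180 s more.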
D1 potentiator = enhances dopamine response at the human D1 receptor | P21728 | HEK293 TREx D1 cells, calcium flux, dopamine EC20 potentiation | potentiation, % at 10 µM | 0.036% of 360,000 active | AID 504651; in the data active = potentiation above about 30%; note: 0% is about no effect
D3 antag = blocks the human D3 dopamine receptor; AID 652054; 2.5% of 360,000 active; D3R cells, DiscoveRx beta-arrestin luminescence, antagonist mode; active compounds read low; max response, negative = inhibition, %; P35462; in the data active = max response below about -50%; inconclusive = no clear call, values can overlap the other calls; note: % is set by controls: 0 for no effect and ±100 for the full control effect
Target sequence (P35462 whole entry, looked up): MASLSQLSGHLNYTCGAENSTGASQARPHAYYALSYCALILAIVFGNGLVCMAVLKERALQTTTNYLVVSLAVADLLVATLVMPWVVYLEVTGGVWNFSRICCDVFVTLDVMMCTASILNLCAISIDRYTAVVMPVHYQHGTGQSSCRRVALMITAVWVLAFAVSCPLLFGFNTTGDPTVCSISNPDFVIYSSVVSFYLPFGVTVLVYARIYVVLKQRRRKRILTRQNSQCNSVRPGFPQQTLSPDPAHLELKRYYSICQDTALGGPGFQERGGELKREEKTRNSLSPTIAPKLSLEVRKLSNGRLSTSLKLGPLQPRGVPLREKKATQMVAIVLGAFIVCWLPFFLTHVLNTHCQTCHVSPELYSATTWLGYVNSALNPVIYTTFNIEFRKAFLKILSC
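Cells expressing the human receptor were seeded at 1500 cells/well, incubated overnight at 37 degrees C in 5% CO2, then exposed to library compounds with dopamine controls for 90 minutes at 37 degrees C before luminescent detection.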
DRD3 agonist = agonists of human D3 dopamine receptor | P35462 | D3R DiscoveRx beta-arrestin cells, luminescence, 90 min | max activation, % | 0.58% of 410,000 active; in the data active = max activation above about 30%; note: 0% is about no effect
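Agonist mode: compounds and dopamine controls were applied to plated cells for 90 min at 37 degrees C after an overnight attachment at 1500 cells/well. Luminescent read-out followed 30 - 60 minutes at room temperature with DiscoveRx detection reagent.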
Active calls of the source: *; ? = inconclusive; nt = not tested or not shown. A selection: hits, their analogues and other compounds. The true share with any hit is near 6%.

SMILES	D1 ag	D1 antagonist	D1 potentiator	D3 antag	DRD3 agonist
NNc1ccccc1	nt	nt	nt	nt	-17
CCOc1cc2c(cc1OCC)-n1cccc1C(c1ccc(F)c(OC)c1)NC2 (stereo not drawn)	66*	-43*	-6	-1	0
Cn1cnc(CCN)c1	nt	nt	nt	-77*	-8
Cc1c(CCN)ccc2c1[nH]c1ccccc12	25	-38*	-7	-5	-2
CC(C)N1CCN(Cc2cccc([N+](=O)[O-])c2)CC1	3	5	-1	?	-12
C/C(=N\N1CCCCCC1)c1c(O)n(-c2ccc(C)cc2)c(=O)[nH]c1=O	3	-40*	-4	-5	-1
COC1=CC(=O)O[C@@H](/C=C/c2ccccc2)C1	-2	-33*	-5	-11	-3
CN(C)CC(C(=O)Cc1ccccc1)c1ccccc1 (stereo not drawn)	nt	nt	nt	-63*	-22
Nc1c(Cl)c(Cl)c(Cl)c(Cl)c1Cl	nt	nt	nt	nt	12
CC(=NCCCO)c1c(O)[nH]c(=O)[nH]c1=O	1	-1	2	4	15
Cc1cccc(CN2C(=O)CN=C(c3ccccc3)c3cc(Cl)ccc32)c1	2	-4	0	nt	-12
O=C(CN1C(=O)CN=C(c2ccccc2)c2ccccc21)NCc1ccco1	0	11	-6	-61*	-7
Cn1cc(C2=C(c3cn(C4CCN(Cc5ccccn5)CC4)c4ccccc34)C(=O)NC2=O)c2ccccc21	nt	nt	nt	nt	-9
Cn1c(=O)n(C)c2cc(CNCCc3ccc(F)cc3)ccc21	8	2	-1	nt	-20
Nc1nc(N)c2nc(CNc3ccc(C(=O)N[C@@H](CCC(=O)O)C(=O)O)cc3)cnc2n1	nt	nt	nt	nt	6
COc1ccc(OCC(=O)N2CCN(CCc3ccccn3)CC2)cc1	-1	-19	1	nt	-7
Oc1ccc2ccccc2c1CN1CC=C(c2ccccc2)CC1	4	-2	14	?	-12
CC(Cc1ccccc1)NCC(=O)Nc1cc(N(C)C)nc2ccccc12 (stereo not drawn)	-1	-50*	9	7	-6
Cc1ccc(CNC(=O)CCCn2c(=O)c3sccc3n(CC(=O)Nc3c(C)cccc3C)c2=O)cc1	-2	2	1	nt	4
COc1ccc(F)cc1C(=O)C1CCCN(Cc2cnc(C)s2)C1 (stereo not drawn)	2	-7	3	?	-13
Cc1ccc(-n2cc(CNC(C)Cc3cnccn3)c(-c3cccc(C)c3)n2)cc1 (stereo not drawn)	37*	35	-3	10	-6
O=C(N/N=C/c1c(O)n(CCC2=CCCCC2)c(=O)[nH]c1=O)c1ccccc1	2	9	0	-68*	-5
O=C(O)[C@@H](O)[C@H](O)C(=O)O	nt	nt	nt	12	3
CC1CCC/C=C/C2CC(O)CC2C(O)/C=C/C(=O)O1 (stereo not drawn)	4	-7	4	-8	1
CN(c1ccc(OCC(=O)N2CCN(C/C=C/c3ccccc3)CC2)cc1)S(=O)(=O)c1cccs1	10	-43*	-1	25	-7
SMILES	D1 ag	D1 antagonist	D1 potentiator	D3 antag	DRD3 agonist
CCOC(=O)C1(c2ccccc2)CCN(CCC(=O)Nc2ccc(OC)cc2)CC1	nt	nt	nt	-11	3
COc1ccc(CCNC(C)CCc2ccc(OC)cc2)cc1 (stereo not drawn)	0	-5	0	-52*	-30
COCC(=O)N(c1c(C)cccc1C)C(C)C(=O)OC (stereo not drawn)	nt	nt	nt	nt	-16
Cc1onc(-c2c(Cl)cccc2Cl)c1C(=O)Nc1ccc2c(C(F)(F)F)cc(=O)oc2c1	4	-30*	0	5	7
CC(=O)[C@H]1CC[C@H]2[C@@H]3CC[C@H]4C[C@H](O)CC[C@]4(C)[C@H]3C(=O)C[C@]12C	3	-24	-3	13	-9
Cc1cc(C)cc(NC(=O)CN2C(=O)CN=C(c3ccccc3)c3cc(Cl)ccc32)c1	3	-7	-1	nt	7
CN1/C(=C\C=Nc2ccccc2)C(C)(C)c2ccccc21	2	-18	-3	32	1
CCN(CC)c1ccc(CN(C)CCc2ccc(OC)c(OC)c2)cc1	7	-5	-3	?	-23
NC(=O)C1(N2CCCCC2)CCN(Cc2ccccc2)CC1	3	-2	-3	-68*	-29
O=[N+]([O-])c1cccc(CN2CC=C(c3ccc(F)cc3)CC2)c1	1	0	-2	-99*	-25
Cc1ccc(-n2c(/C=C/c3ccccc3)nc3ccccc3c2=O)cc1C	0	41	-2	nt	2
CCOc1ccc(N2C(=O)NC(=O)/C(=C\c3ccc(N4CCCCC4)o3)C2=O)cc1	85*	0	2	3	5
C[C@@H]([C@@H](O)c1ccccc1)N(C)C(=O)Cc1ccccc1	nt	nt	nt	6	-3
CCCCn1c(O)c(C(C)=NCCN2CCCCC2)c(=O)[nH]c1=O	4	-17	4	-71*	-8
CC(=O)O[C@H]1C[C@@H]2CC[C@@H]3[C@H](CC[C@]4(C)C(=O)CC[C@@H]34)[C@@]2(C)C[C@@H]1OC(C)=O	3	-41*	-6	-3	-8
CCC(=O)OC1(c2ccccc2)CCN(C)CC1	nt	nt	nt	nt	-4
c1ccc(CNc2c3c(nc4ccccc24)CCC3)cc1	22	-50*	-20	-14	-20
O=[N+]([O-])c1cc(O)c(O)c([N+](=O)[O-])c1	-1	-41*	-2	16	8
C=CCN1CC[C@]23c4c5ccc(O)c4OC2C(O)C=CC3[C@H]1C5 (stereo partly drawn)	nt	nt	nt	-110*	-95
CC(C)(C)c1ccc(OCC(=O)Nc2ccc(Cl)cc2C(=O)c2ccccc2)cc1	0	8	0	nt	4
CCc1ccc(CN2CCN(Cc3cc(Br)ccc3O)CC2)cc1	-2	9	0	-80*	-17
CC(C)CNc1c2c(nc3ccccc13)CCC2	9	-12	-4	-20	-9
c1ccc2c(c1)Sc1ccccc1N2CC1CN2CCC1CC2 (stereo not drawn)	37*	-21	-4	10	-22
O=C1CC(N2CC=C(c3ccccc3)CC2)C(=O)N1c1ccc(F)cc1 (stereo not drawn)	2	0	0	-15	-9
COc1ccc2c3c1OC1C(O)C=CC4[C@@H](C2)N(C)CC[C@]314 (stereo partly drawn)	nt	nt	nt	-13	0
Cc1nnc(NC(=O)c2cccn(Cc3ccc(Cl)cc3)c2=O)s1	1	5	1	nt	2
C[C@]12C/C(=C/O)C(=O)C[C@@H]1CC[C@@H]1[C@@H]2CC[C@@]2(C)[C@H]1CC[C@]2(C)O	nt	nt	nt	nt	8
Cc1nnc2n1-c1sc(CCC(=O)N3CCOCC3)cc1C(c1ccccc1Cl)=NC2	nt	nt	nt	nt	0
O=[N+]([O-])c1ccccc1CN1CC=C(c2ccc(F)cc2)CC1	3	13	-6	-68*	-17
